ChEMBL document CHEMBL1961873, “Compounds: GSK PKIS; Assays: Nanosyn kinase panel” (2012)

Experiments:
[1] = target: T1, Mitogen-activated protein kinase 12 (Homo sapiens) (UniProt P53778); conditions: at 1 µM;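 also: values are averaged p38gamma kinase inhibition readings, compounds tested at 1 µM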
T1 sequence (whole entry): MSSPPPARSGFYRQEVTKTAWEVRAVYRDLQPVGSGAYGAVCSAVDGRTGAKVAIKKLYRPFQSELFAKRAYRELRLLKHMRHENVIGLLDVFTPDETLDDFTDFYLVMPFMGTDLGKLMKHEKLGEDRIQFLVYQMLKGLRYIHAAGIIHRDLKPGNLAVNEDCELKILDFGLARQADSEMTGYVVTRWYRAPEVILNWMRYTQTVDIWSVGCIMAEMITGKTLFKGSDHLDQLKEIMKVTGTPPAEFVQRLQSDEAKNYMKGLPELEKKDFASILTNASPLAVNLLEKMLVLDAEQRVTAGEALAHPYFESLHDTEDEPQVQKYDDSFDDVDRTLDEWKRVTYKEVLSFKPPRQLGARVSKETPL

[2] = target: SRSF protein kinase 1 (Homo sapiens) (UniProt Q96SB4); conditions: at 0.1 µM
Chain of SRSF protein kinase 1 (Homo sapiens) (Q96SB4 whole entry, canonical isoform): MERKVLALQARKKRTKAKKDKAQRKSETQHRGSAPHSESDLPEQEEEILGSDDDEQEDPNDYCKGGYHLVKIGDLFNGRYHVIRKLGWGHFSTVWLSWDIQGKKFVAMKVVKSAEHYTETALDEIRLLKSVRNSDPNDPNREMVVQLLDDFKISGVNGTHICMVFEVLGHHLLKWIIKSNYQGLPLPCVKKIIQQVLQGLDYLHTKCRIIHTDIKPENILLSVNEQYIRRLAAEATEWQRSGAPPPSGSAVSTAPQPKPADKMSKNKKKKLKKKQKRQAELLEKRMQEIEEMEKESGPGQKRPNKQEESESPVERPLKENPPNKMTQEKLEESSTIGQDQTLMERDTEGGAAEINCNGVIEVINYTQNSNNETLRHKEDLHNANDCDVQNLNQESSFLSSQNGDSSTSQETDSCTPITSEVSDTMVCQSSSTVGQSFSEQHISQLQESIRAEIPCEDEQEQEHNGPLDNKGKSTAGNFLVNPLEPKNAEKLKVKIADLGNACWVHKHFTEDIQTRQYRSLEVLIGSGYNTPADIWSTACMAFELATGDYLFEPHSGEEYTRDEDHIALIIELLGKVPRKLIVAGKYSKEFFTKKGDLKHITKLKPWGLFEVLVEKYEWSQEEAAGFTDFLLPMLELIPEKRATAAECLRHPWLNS

[3] = target: SRSF protein kinase 1 (Homo sapiens) (UniProt Q96SB4); conditions: at 1 µM
[4] = target: Phosphatidylinositol 4,5-bisphosphate 3-kinase catalytic subunit alpha isoform (Homo sapiens) (UniProt P42336); conditions: at 0.1 µM
Chain of Phosphatidylinositol 4,5-bisphosphate 3-kinase catalytic subunit alpha isoform (Homo sapiens) (P42336 whole entry, canonical isoform): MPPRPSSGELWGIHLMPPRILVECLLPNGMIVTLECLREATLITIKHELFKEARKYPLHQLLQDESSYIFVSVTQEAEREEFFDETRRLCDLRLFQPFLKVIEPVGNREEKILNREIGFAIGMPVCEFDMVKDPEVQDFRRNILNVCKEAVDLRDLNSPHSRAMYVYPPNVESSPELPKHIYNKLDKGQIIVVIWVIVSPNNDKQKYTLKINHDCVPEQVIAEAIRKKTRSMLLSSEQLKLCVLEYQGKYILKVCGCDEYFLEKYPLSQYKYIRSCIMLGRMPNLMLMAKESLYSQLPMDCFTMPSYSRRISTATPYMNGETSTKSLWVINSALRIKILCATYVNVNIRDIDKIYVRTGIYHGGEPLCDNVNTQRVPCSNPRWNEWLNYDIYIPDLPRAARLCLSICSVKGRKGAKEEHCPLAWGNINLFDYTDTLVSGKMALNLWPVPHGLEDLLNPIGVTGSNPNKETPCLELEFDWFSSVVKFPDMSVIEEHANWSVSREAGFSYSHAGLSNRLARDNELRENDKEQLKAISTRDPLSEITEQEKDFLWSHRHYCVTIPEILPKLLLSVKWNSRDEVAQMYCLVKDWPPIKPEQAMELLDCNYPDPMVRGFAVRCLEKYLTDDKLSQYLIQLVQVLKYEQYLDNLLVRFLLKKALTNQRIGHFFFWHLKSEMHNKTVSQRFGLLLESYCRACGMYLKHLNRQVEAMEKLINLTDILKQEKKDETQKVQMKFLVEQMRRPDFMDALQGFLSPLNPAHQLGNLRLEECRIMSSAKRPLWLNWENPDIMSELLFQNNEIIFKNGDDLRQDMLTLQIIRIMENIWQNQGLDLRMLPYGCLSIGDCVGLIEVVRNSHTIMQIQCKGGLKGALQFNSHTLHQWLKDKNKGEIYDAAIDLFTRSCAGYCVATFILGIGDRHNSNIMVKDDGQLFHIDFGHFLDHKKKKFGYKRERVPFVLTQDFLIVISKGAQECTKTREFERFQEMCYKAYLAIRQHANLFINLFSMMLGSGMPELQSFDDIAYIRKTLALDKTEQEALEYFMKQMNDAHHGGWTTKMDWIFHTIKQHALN

[5] = target: Phosphatidylinositol 4,5-bisphosphate 3-kinase catalytic subunit alpha isoform (Homo sapiens) (UniProt P42336); conditions: at 1 µM
[6] = target: T2, Phosphatidylinositol 4,5-bisphosphate 3-kinase catalytic subunit delta isoform (Homo sapiens) (UniProt O00329); conditions: at 0.1 µM
T2 sequence (whole entry): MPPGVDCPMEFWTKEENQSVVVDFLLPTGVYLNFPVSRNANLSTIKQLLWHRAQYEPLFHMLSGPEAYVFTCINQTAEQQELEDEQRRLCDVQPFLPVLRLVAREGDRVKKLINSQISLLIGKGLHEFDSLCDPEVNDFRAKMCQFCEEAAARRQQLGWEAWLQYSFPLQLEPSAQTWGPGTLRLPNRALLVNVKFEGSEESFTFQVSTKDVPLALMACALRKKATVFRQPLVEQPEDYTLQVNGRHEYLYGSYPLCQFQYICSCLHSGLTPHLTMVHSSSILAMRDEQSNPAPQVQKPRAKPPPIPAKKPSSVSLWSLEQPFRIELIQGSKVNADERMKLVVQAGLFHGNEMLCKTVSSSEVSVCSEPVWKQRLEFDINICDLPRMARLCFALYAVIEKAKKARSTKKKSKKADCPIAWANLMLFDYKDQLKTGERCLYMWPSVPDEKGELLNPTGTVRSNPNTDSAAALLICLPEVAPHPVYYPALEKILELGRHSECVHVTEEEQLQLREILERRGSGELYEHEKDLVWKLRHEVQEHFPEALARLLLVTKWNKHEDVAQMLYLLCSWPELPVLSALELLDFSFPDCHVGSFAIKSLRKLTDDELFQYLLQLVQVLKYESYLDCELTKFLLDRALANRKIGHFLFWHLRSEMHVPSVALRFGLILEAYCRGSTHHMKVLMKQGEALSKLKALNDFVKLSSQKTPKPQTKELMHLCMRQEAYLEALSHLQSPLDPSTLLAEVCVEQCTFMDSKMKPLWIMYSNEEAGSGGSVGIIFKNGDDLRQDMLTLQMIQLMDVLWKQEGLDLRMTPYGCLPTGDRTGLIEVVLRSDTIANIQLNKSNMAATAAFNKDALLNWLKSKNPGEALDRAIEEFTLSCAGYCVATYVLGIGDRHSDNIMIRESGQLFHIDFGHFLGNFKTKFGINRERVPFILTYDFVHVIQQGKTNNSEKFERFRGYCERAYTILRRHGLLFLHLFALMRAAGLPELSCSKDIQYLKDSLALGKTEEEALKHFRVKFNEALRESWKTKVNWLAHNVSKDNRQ

[7] = target: T2, Phosphatidylinositol 4,5-bisphosphate 3-kinase catalytic subunit delta isoform (Homo sapiens); conditions: at 1 µM
[8] = target: Phosphatidylinositol 4-kinase beta (Homo sapiens) (UniProt Q9UBF8); conditions: at 0.1 µM
Chain of Phosphatidylinositol 4-kinase beta (Homo sapiens) (Q9UBF8 2-816 limits assumed): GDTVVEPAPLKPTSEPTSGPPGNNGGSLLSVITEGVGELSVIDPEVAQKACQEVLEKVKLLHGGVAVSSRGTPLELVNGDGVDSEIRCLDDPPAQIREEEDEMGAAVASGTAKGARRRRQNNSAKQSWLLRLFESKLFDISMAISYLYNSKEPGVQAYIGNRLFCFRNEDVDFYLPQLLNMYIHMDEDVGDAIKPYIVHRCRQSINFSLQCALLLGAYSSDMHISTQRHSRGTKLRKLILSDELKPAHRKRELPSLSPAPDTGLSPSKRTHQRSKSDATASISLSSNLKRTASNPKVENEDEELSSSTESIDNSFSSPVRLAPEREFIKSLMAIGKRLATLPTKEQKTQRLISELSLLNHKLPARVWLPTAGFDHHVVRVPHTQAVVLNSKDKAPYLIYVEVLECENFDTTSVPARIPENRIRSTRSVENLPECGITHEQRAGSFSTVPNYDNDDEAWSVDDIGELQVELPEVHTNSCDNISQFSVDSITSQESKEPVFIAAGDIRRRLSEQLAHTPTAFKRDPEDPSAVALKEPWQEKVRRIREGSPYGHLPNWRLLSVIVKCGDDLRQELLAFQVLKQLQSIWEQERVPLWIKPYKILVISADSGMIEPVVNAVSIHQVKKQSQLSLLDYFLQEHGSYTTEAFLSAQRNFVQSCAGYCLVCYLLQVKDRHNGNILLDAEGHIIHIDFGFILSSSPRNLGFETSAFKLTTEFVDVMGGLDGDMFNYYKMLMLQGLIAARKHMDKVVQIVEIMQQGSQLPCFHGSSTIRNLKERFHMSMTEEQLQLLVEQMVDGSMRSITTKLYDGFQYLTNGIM

[9] = target: Phosphatidylinositol 4-kinase beta (Homo sapiens) (UniProt Q9UBF8); conditions: at 1 µM
[10] = target: Sphingosine kinase 1 (Homo sapiens) (UniProt Q9NYA1); conditions: at 0.1 µM;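 also: mean percent inhibition of SPHK1 activity, measured within the GSK PKIS screening panel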
Chain of Sphingosine kinase 1 (Homo sapiens) (Q9NYA1 whole entry): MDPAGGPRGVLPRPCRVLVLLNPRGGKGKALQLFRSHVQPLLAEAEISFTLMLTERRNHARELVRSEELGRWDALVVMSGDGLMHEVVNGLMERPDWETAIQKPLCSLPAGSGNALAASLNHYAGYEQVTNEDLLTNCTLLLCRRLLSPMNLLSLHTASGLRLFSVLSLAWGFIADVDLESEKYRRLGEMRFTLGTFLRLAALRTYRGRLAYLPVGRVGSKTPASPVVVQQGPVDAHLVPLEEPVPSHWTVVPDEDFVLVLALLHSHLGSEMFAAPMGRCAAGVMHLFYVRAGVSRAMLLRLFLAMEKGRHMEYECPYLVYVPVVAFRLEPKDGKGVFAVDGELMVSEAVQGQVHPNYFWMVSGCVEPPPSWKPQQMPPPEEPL

Row | Compound | inhibition [1] [%] | inhibition [2] [%] | inhibition [3] [%] | inhibition [4] [%] | inhibition [5] [%] | inhibition [6] [%] | inhibition [7] [%] | inhibition [8] [%] | inhibition [9] [%] | inhibition [10] [%]
1 | CN(C)CCCn1c(-c2nonc2N)nc2cnccc21 | 3.42 | -2.65 | -4.44 | 2.84 | 5.05 | 1.95 | 4.09 | 0.95 | 3.34 | 2.52
2 | CS(=O)(=O)CCNCc1nc(-c2ccc3ncnc(Nc4ccc(OCc5cccc(C(F)(F)F)c5)cc4)c3c2)cs1 | 2.12 | -2.46 | -3.03 | 1.85 | -0.47 | 0.76 | 3.63 | -0.59 | 0.33 | -1.19
3 | C[C@@H](Oc1cc(-n2cnc3ccc(OCC4CCN(C)CC4)cc32)sc1C(N)=O)c1ccccc1C(F)(F)F | -2.08 | -0.56 | 1.16 | -1.6 | 13.3 | 2.19 | 55.9 | 6.54 | 0.1 | 0.59
4 | NS(=O)(=O)c1ccc(NC=C2C(=O)Nc3ccc4ncsc4c32)cc1 | 5.67 | -2.53 | -1.62 | 3.58 | 13.1 | 5.31 | 27.3 | -1.46 | 4.92 | 1.36
5 | COc1cc2ncnc(Nc3ccc(C)c(O)c3)c2cc1OC | 4.08 | -1.2 | -0.28 | 4.07 | 7.27 | 1.27 | 4.88 | -1.03 | -0.17 | 4.48
6 | CN(C)C(=O)O[C@@H]1CN[C@@H](C#Cc2cc3ncnc(Nc4ccc(OCc5cccc(F)c5)c(Cl)c4)c3s2)C1 | 1.28 | -1.65 | -5.46 | 0.17 | 29 | 3.66 | 20.8 | -2.99 | -0.33 | 0.88
7 | NC(=O)c1sc(-n2cnc3ccccc32)cc1OCc1ccccc1Br | 5.59 | -3.49 | -2.38 | 4.02 | 4.31 | 2.31 | 4.24 | 0.67 | -1.28 | 1.25
8 | CN(C)c1cc2c(Nc3ccc4c(cnn4Cc4ccccc4)c3)ncnc2cn1 | 1.89 | -2.31 | -3.59 | 1.32 | 1.28 | 0.82 | 3.28 | -1.83 | 7.07 | 0.08
9 | COC(=O)Nc1nc2cc(Oc3ccc(NC(=O)Nc4cccc(Br)c4)cc3)ccc2[nH]1 | 1.52 | -2.5 | -2.45 | 0.99 | 8.57 | 1.03 | 7.1 | 0.03 | -5.6 | -1.27
10 | COC(=O)c1cncc(/C=C/c2c(C)cc(O)cc2C)c1 | 1.22 | 0.45 | 2.47 | 2.59 | 2.56 | 3.23 | 2.23 | 2.65 | 0.11 | 2.52
11 | c1ccc(Nc2ncc(-c3ccccc3)o2)cc1 | 5.26 | -2.25 | -2.19 | 5.87 | 6.84 | 1.87 | 4.99 | 5.07 | -3.06 | 2.26
12 | FC(F)(F)c1ccc(-c2nn3ncccc3c2-c2ccnc(Nc3ccc4c(c3)OCCO4)n2)cc1 | 2.26 | 8.18 | 13 | 0.21 | -2.14 | 1.63 | 0.41 | 1.96 | -3.87 | 0.8
13 | CN(C)C(=O)O[C@H]1CN[C@H](C#Cc2cc3ncnc(Nc4ccc(OCc5cccc(F)c5)c(Cl)c4)c3s2)C1 | 1.22 | -0.93 | -1.25 | 1.47 | 31.7 | 1.7 | 17.4 | 4.95 | -3.29 | 0.36
14 | CCn1c(-c2nonc2N)nc2c(C#CC(C)(C)O)nc(OCCNC)cc21 | 6.39 | -3.96 | -2.97 | 5.21 | 4.34 | 1.6 | 1.55 | -2.53 | 3.94 | -1.43
15 | CC(C)c1ccc2c(c1)NC(=O)/C2=N/Nc1ccc(S(N)(=O)=O)cc1 | 0.63 | -0.89 | -0.94 | 0.32 | 1.8 | 0.64 | 0.71 | 0.05 | 0.24 | 0
16 | N#Cc1c(NC(=O)c2ccccc2F)sc2c1CCCC2 | -0.74 | -1.54 | -0.64 | -2.15 | -1.29 | 1.85 | 2.06 | 0.79 | 2.03 | 0.86
17 | COc1cc2ncnc(Nc3ccc4c(cnn4Cc4ccccc4)c3)c2cc1OC | 3.71 | -4.03 | -2.33 | 1.81 | 2.38 | 0.53 | 1.87 | 1.81 | 4.03 | 0.61

Row | Compound | inhibition [1] [%] | inhibition [2] [%] | inhibition [3] [%] | inhibition [4] [%] | inhibition [5] [%] | inhibition [6] [%] | inhibition [7] [%] | inhibition [8] [%] | inhibition [9] [%] | inhibition [10] [%]
18 | CCn1c(-c2nonc2N)nc2ccc(F)cc21 | 3.36 | -1.22 | 2.61 | 4.99 | 4.15 | 3.09 | 2.96 | -0.18 | 6.29 | 0.88
19 | COc1cc2ncn(-c3cc(OCc4ccccc4S(C)(=O)=O)c(C#N)s3)c2cc1OC | 2.63 | -1.91 | -1.66 | 3.16 | 3.95 | 2.67 | 3.41 | -5.13 | -1.46 | 0.08
20 | c1ccc(Cc2nc3ccc(Nc4ncnc5ccccc45)cc3[nH]2)cc1 | 0.6 | -1.1 | 1.41 | 3.03 | 4.64 | 1.66 | 0.62 | -0.98 | -1.72 | 1.07
21 | N#Cc1cccc(Nc2nccc(-c3cnn4ncccc34)n2)c1 | 26.4 | 0.8 | 23 | 6.65 | 23.3 | 3.45 | 21.2 | -5.91 | 14.8 | -0.07
22 | CCCN1CCCC(c2ccc(Nc3nc(Nc4cc(F)ccc4C(N)=O)c4cc[nH]c4n3)c(OC)c2)C1 (stereo not given) | 3.39 | -0.71 | 7.5 | 2.9 | 5.55 | 2.18 | 9.74 | -3.21 | -1.21 | -0.22
23 | Cc1ccc(O)cc1Nc1ccnc2ccc(S(C)(=O)=O)cc12 | 3.79 | -0.84 | 2.51 | 9.67 | 39.6 | 10.9 | 50.7 | -3.87 | 1.39 | 1.12
24 | Cc1ccc2c(-c3ccnc(Nc4ccc5c(c4)OCCO5)n3)c(-c3ccc(C(F)(F)F)cc3)nn2n1 | 0.43 | -1.35 | -3.21 | -1.09 | -0.65 | 0.68 | 0.76 | 6.55 | -2.49 | 0
25 | Cc1cc(-c2ccccn2)cc(C)c1/C=C/c1cncc(-c2nn[nH]n2)c1 | 5.02 | -3.94 | -5.12 | 3.8 | 3.72 | 0.41 | -0.48 | -1.8 | 0.81 | 0.97
26 | O=S(=O)(CCOCc1ccc(-c2ccc3ncnc(Nc4ccc(OCc5cccc(F)c5)c(Cl)c4)c3c2)o1)c1ccccc1 | 4.2 | -2.76 | -1.54 | 1.05 | 12.9 | 0.99 | 10.1 | 0.56 | 0.4 | 1.08
27 | NS(=O)(=O)c1cccc(-c2cc3ccncc3cc2OCc2ccccc2)c1 | 3.69 | -1.98 | -2.89 | 4.56 | 6.5 | 2.08 | 5.47 | -1.89 | -5.37 | 0.1
28 | COc1cc(/C=N/Nc2ncnc3c2cnn3C(C)C)ccc1O | 1.85 | -0.73 | 1.12 | 19 | 70.5 | 20.9 | 71.3 | -8.74 | 26.5 | 0.17
29 | Cc1ccc2c(-c3ccnc(Nc4cccc(C(F)(F)F)c4)n3)c(-c3ccccc3)nn2n1 | 5.59 | -3.32 | -2.03 | 3.95 | 5.13 | 0.26 | 2 | 0.44 | -2.31 | 0.67
30 | Oc1cccc(-c2nc(-c3ccccc3)[nH]c2-c2ccncc2)c1 | 1.56 | -1.52 | 0.98 | 2.99 | 2.95 | 2.01 | 1.67 | -5.44 | -3.49 | 1.87
31 | C[C@@H](Oc1cc(-n2cnc3ccc(OC[C@@H](O)CO)cc32)sc1C(N)=O)c1ccccc1Cl | -1.21 | -0.36 | -1.3 | -0.06 | 13.4 | 1.99 | 34.9 | 3.09 | -1.09 | -2.33
32 | COC(=O)c1ccc2c(c1)C(=Cc1cc(Br)c(O)c(Br)c1)C(=O)N2 | 7.78 | -4.19 | -1.41 | 20.2 | 71.1 | -9.64 | -7.81 | 43.6 | 87.4 | 1.25
33 | CC(C)c1ccc(Nc2nccc(-c3cnn4ncccc34)n2)cc1 | 4.14 | -1.68 | -0.8 | 1.41 | 4.52 | 2.45 | 6.78 | 2.86 | 3.34 | 4.11
34 | COc1ccc(-c2nn3ncccc3c2-c2ccnc(Nc3cccc(C(F)(F)F)c3)n2)cc1 | 2.35 | -2.17 | -1.48 | 2.28 | 2.8 | -0.05 | 2.34 | 4.99 | -1.04 | 0.03
